# Assay outcomes deposited in PubChem BioAssay by several laboratories.
# Compounds with a hit are over-represented: about 1.2% of the library has one in this group of screens.
# NPR2 activator: human GC-B receptor activators, primary screen, HEK293 GC-B cells, cGMP TR-FRET, EC30 CNP. Atrial natriuretic peptide receptor 2 (Homo sapiens), P20594. activation, % at 10 µM. 370,000 compounds, 0.11% hits. AID 1920062, 2024. 0% at EC30 CNP, 100% saturating CNP;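 active = activation at 10 µM reaching about 35% in either raw or pattern-adjusted values, limit read from the data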
# TLR4 MyD88 comp: inhibitors of TLR4-MyD88 association in cells, primary screen, cell-based, HeLa CL3-4, BLA complementation, FRET ratio; Toll-like receptor 4 (Homo sapiens) + Myeloid differentiation primary response protein …; HeLa CL3-4 TLR4/MyD88 BLA complementation; inhibition, % at 8.4 µM; 200,000 compounds, 0.18% hits; AID 861, 2007; in the data active = inhibition above about 25%;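 note: 0% = vehicle and 100% = reference inhibitor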
# TLR9-MyD88 block: inhibitors of TLR9-MyD88 association in cells, primary screen, cell-based, CHO, BLA complementation, fluorescence. CCF4 FRET ratio. AID 504734, 2011. inhibition, % at 4.98 µM. 340,000 compounds, 0.21% hits. Toll-like receptor 9 (Homo sapiens) + Myeloid differentiation primary response protein …;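 active = inhibition above the mean over all tested compounds plus 3 SD, cut at about 21% in these data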;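 note: 0% = DMSO only wells and 100% = clavulanate BLA inhibitor control wells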
# NOD2-RIPK2 inh: NOD2-RIPK2 binding disruptors in cells, primary screen, fluorescence, CHO cells, BLA complementation; Receptor-interacting serine/threonine-protein kinase 2 (Homo sapiens), O43353; CCF4 ratio; inhibition, % at 4.98 µM; 360,000 compounds, 0.38% hits; AID 624267, 2012; in the data active = inhibition above about 21%;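 note: 0% = vehicle only and 100% = reference blocker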
# NPR1 activator: GC-A stimulated cGMP production enhancers – HEK293 GC-A cells, cGMP TR-FRET, EC30 ANP, primary screen; Atrial natriuretic peptide receptor 1 (Homo sapiens), P16066; 0% at EC30 ANP, 100% saturating ANP; activation, % at 10 µM; 370,000 compounds, 0.14% hits; AID 1671463, 2021; in the data active = activation above about 40%
# Neddyl block: inhibitors of cullin neddylation, primary screen, biochemical, TR-FRET, uHTS, NAE and Ubc12; NEDD8-conjugating enzyme Ubc12 (Homo sapiens) + NEDD8-activating enzyme E1 regulatory …; inhibition, % at 25 µM; 360,000 compounds, 0.58% hits; AID 651699, 2012; in the data active = inhibition above about 36%
# Target sequence (P61081 whole entry, looked up): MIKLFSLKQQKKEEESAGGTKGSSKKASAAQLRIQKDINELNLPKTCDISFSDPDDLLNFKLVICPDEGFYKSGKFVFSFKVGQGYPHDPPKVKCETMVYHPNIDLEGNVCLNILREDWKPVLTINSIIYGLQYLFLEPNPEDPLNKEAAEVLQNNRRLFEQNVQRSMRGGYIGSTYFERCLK
# Target sequence (Q13564 whole entry, looked up): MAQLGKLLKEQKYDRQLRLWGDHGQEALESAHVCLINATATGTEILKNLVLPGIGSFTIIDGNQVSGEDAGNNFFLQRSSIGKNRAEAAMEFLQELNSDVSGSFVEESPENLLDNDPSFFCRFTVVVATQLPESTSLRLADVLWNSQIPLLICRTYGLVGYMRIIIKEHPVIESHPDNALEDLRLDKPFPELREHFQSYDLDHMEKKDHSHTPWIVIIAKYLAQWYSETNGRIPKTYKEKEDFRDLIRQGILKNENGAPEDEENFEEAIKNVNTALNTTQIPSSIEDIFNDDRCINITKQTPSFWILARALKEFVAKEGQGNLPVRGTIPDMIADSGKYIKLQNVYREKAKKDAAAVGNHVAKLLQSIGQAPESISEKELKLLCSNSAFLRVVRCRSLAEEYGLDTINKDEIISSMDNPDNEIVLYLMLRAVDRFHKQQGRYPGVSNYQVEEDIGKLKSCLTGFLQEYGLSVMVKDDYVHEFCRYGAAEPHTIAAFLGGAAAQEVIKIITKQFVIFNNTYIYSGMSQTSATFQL
# Neddyl conf: blockade of NEDD8 conjugation to cullin – biochemical, TR-FRET, single concentration, confirmation; calls only at 25 µM; AID 652217, 2013; 1,800 compounds, 13% hits; TR-FRET cullin neddylation biochemical assay; shares compounds with Neddyl block; in the data active = inhibition above about 40%;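 note: neddylation substrate is the cullin 1 ring ligase complex with SKP2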
# Starred values were filed as active, the others as inactive; i = inactive; . = not tested or not shown; + = active, no number.
SMILES,NPR2 activator,TLR4 MyD88 comp,TLR9-MyD88 block,NOD2-RIPK2 inh,NPR1 activator,Neddyl block,Neddyl conf
COc1ccccc1-c1cc(C(F)(F)F)nc(S(=O)(=O)CCCC(=O)N2CCCCC2C)n1 (configuration not stated),9,18,-5,5,78*,34,.
Cc1cccc(NC(=S)N/N=C/c2cccn2Cc2ccc(F)cc2)c1,-1,-4,-9,-5,-8,51*,.
COc1cccc2sc(Nc3nnc(-c4ccccc4Cl)o3)nc12,-2,13,-9,5,1,.,.
COc1ccccc1/C=C/C(=O)OCC(=O)NCCC1=CCCCC1,-5,16,0,4,2,3,.
O=C(N/N=C/c1ccc2cccnc2c1)c1nc2ccccc2c(=O)[nH]1,-5,.,1,5,-2,46*,i
CCN(CC)CCOC(=O)/C=C/c1ccccc1,0,.,0,-7,-4,-6,.
COc1ccc(S(=O)(=O)N(CC(=O)O)c2ccccn2)cc1,-1,7,3,6,1,40*,i
COc1cc(/C=N/NC(=O)c2nnn(-c3nonc3N)c2C(C)C)ccc1OCc1ccccc1,4,.,7,-11,4,43*,i
COc1ccc2[nH]c3c(c2c1)CCN[C@]31C(=O)N(Cc2cn(Cc3ccccc3)nn2)c2ccc(F)cc21,4,.,.,.,0,.,.
CC(=O)Nc1c(-c2ccc(C)cc2)nc2ncccn12,4,.,.,.,3,.,.
Cc1ccccc1Nc1c(-c2cccnc2)nc2ccccn12,10,.,5,-15,20,39*,i
COc1cc(C(=O)NC2CCN(C)CC2)ccc1Nc1ncc2c(n1)N(CCc1ccccc1)CCC(=O)N2C,7,.,-2,-10,7,39*,i
COc1cc(/C=C(\CC(=O)O)c2nc3ccccc3s2)ccc1OCC(=O)Nc1ccccc1F,-5,.,-4,-9,2,36*,i
CCN(CC)c1ccc(/C=N/n2nnnc2N)c(O)c1,-9,-13,3,-3,-1,41*,+
C/C=C(\C)C(=O)OC(C)(C)[C@@H]1Cc2cc3ccc(=O)oc3cc2O1,5,.,-1,-19,2,.,.
CC(C(=O)N(C)Cc1cccc(F)c1)N1CCN(S(=O)(=O)c2ccc3c(c2)OCCCO3)CC1 (configuration not stated),4,.,-4,-3,-2,17,.
CCOc1ccc(-n2c(O)c(/C=N/NC(=O)C3COc4ccccc4O3)c3ccccc3c2=O)cc1 (configuration not stated),1,-4,8,18,6,42*,i
CCCc1nn(C)c2c(=O)[nH]c(-c3ccccc3OCC)nc12,22,-18,0,-15,21,6,.
COc1ccc2sc(-c3ccc(S(C)(=O)=O)cc3)c(C(=O)NCCc3c[nH]c4ccccc34)c2c1,39*,.,2,-5,30,-320,.
COC(=O)C1=C(C)N(Cc2ccccc2C(F)(F)F)C(=NCc2ccccc2)NC1c1cccc(F)c1 (configuration not stated),-12,.,.,.,-18,.,.
COC(=O)[C@]12C[C@H](CC(=O)N3CCCCC3)C(=O)N(Cc3cccc4ccccc34)C1=C[C@H](C1CCCC1)O[C@@H]2C,-11,.,.,.,-12,.,.
CCC(C)(C)C1CCc2c(sc(NC(=O)c3ccccc3C(=O)O)c2C#N)C1 (configuration not stated),-2,.,7,4,4,69*,.
N#CCCN1CCN(C(=S)c2ccc(-c3ccc(Cl)c(Cl)c3)o2)CC1,61*,3,-5,0,29,-13,.
Cc1c(OCc2ccc(C(=O)O)o2)ccc2c3c(c(=O)oc12)CCC3,0,-6,5,-2,3,51*,i
COc1ccc(-c2cc3c(o2)CCCC3OCCN2CCOCC2)cc1 (configuration not stated),-3,.,.,-7,3,32,.
SMILES,NPR2 activator,TLR4 MyD88 comp,TLR9-MyD88 block,NOD2-RIPK2 inh,NPR1 activator,Neddyl block,Neddyl conf
CCOC(=O)c1csc(NC(=O)C2CCCN(S(=O)(=O)c3ccccc3[N+](=O)[O-])C2)n1 (configuration not stated),5,.,.,.,-1,.,.
CC1=C(C#N)C(c2ccc(O)cc2)C2=C(CCCC2=O)N1 (configuration not stated),-1,2,-1,2,1,44*,i
Brc1ccc2c(c1)C(c1ccc(N3CCOCC3)cc1)=NNC(c1cccs1)=N2,-5,1,5,-2,-2,23,.
COc1ccc(-c2nc3ccccn3c2NCc2ccc3c(c2)OCO3)cc1,-3,3,13,1,4,.,.
COc1ccc(N2CCc3c(C)nc4c(OC)cc(OC)cc4c32)c(OC)c1,-22,-2,11,1,-16,41*,i
CS(=O)(=O)Nc1ccc(C2=NN(C(=O)c3ccco3)C(c3ccccc3F)C2)cc1 (configuration not stated),-15,-14,-5,-7,-17,48*,i
CC1CCC2(CCC(=O)N2CCCO)CC1 (configuration not stated),8,.,.,.,-2,.,.
Cc1ccc(NC2(C(N)=O)CCCC2)cc1,-5,.,-4,1,0,-6,.
CC(=O)N1CCC2(CC1)C/C(=N\NC(=S)Nc1ccccc1F)c1cc(O)ccc1O2,-1,-4,-4,5,15,38,.
COc1ccc(-c2n[nH]c(C)c2-c2ccc(Cl)cc2)c(O)c1,1,-2,-9,10,7,14,.
CNC(=O)C1(C)Cc2c(-c3ccc(NC(C)=O)cc3)ccnc2O1 (configuration not stated),3,.,.,4,3,18,.
Cc1cn(C2CCCCC2)c(=O)[nH]c1=O,0,.,2,0,2,-2,.
COc1cc(/C=C/C(=O)NCc2ccccn2)cc(OC)c1OC,-2,-9,1,-14,3,44*,i
Cc1cc(/C=C2/C(=N)N3C(=NC2=O)SN=C3S(C)(=O)=O)c(C)n1-c1ccc(F)cc1,2,-2,5,-2,0,19,.
COc1ccc(NC(=O)C2CCCCN2S(=O)(=O)c2ccccc2)cc1S(=O)(=O)N1CCOCC1 (configuration not stated),5,.,-4,-19,2,5,.
